ABHD5 PLIN5 PPI – blocks binding of human ABHD5 to perilipin-5. inhibition, % at 4 µM. Q00G26+Q8WTS1. actives 0.78% (n = 360,000). Split G. princeps luciferase complementation, luminescence, 4 h;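 active = inhibition above the mean inhibition across every tested compound plus 3 SD, cut at about 22% in these data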;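 also: 0% = DMSO only wells and the 100% control is not disclosed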
KKLEB tox – reduces viability of KKLEB cystic fibrosis airway cells | KKLEB CF airway cells viability, ATPlite luminescence, overnight; hits give low values; cells stimulated with P. aeruginosa culture filtrate | actives 0.36% (n = 360,000) | activity change (cytotoxicity), % at 5 µM;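 active = corrected activity change at or below -50% at 5 µM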
Peg3 promoter – inhibitors of Peg3 promoter. AID 588405. actives 1.7% (n = 360,000). inhibition, % at 20 µM. HeLa PEG-Prom luciferase reporter, luminescence, overnight;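 active = inhibition of at least 50% at 20 µM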
Mdm2-MdmX inh – human Mdm2/MdmX binding inhibition; SaOS-2 split-luciferase Mdm2/MdmX complementation, luminescence; inhibition, % at 8 µM; actives 3% (n = 330,000); AID 485346;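 active = inhibition of at least 50% at 8 µM in the primary screen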
Target sequence (O15151 whole entry, looked up): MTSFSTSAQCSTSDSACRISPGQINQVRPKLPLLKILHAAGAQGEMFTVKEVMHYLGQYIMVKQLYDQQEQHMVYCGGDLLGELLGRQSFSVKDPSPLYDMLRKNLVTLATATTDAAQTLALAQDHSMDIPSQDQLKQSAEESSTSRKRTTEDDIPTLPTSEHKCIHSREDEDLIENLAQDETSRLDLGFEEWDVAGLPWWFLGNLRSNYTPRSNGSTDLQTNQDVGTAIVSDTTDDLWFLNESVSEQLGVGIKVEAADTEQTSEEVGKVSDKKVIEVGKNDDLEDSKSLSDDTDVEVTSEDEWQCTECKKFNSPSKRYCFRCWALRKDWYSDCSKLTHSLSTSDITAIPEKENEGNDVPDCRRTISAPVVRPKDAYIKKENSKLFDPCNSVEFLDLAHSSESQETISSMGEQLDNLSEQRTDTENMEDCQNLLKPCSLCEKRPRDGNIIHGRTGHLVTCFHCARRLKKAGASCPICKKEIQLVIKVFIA
Target sequence (Q00987 whole entry, looked up): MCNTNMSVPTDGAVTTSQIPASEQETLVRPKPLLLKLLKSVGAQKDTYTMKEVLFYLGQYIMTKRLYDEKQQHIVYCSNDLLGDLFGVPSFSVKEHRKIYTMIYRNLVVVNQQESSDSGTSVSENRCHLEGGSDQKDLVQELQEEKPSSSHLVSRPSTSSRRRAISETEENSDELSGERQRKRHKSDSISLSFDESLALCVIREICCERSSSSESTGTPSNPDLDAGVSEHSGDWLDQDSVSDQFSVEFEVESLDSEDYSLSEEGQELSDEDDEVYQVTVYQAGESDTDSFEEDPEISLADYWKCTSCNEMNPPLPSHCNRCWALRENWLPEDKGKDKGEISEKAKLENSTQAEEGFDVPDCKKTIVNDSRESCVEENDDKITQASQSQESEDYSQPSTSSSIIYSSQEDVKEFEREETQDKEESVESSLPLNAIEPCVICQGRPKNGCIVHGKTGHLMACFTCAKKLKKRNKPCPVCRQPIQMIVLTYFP
CF NFkB inh – inhibitors of cystic fibrosis induced NF-kB; actives 0.86% (n = 360,000); inhibition, % at 5 µM; AID 588850; KKLEB NF-kB-GFP reporter, PAF-induced, GFP fluorescence overnight;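 active = at least 50% inhibition at 5 µM, scaled per plate between neutral and stimulator controls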;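 also: PAF is a Pseudomonas aeruginosa culture filtrate used as stimulus; plate controls were PAF-stimulated DMSO wells for no effect and unstimulated DMSO wells for full effect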
HIF-2a inh – inhibitors of HIF-2a; inhibition, % at 18.8 µM; 786-0 RCC cells HIF-2a reporter, luciferase luminescence, overnight; AID 624352; actives 0.72% (n = 360,000);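 active = inhibition of the luminescence signal of 40% or more relative to plate controls, in a single-dose primary screen at 18.75 µM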
CF NFkB inh conf – CF NF-kB inhibition confirmation, single concentration; shares compounds with CF NFkB inh; KKLEB CF airway cells, PAF-induced NF-kB-GFP fluorescence, overnight; inhibition, % at 5 µM; actives 64% (n = 1,300); in the data active = inhibition above about 40%;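 also: stimulus PAF is a Pseudomonas aeruginosa filtrate and not platelet activating factor; plate controls were DMSO wells with stimulus for no effect and unstimulated DMSO wells for full effect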
ABHD5-PLIN5 conf – confirmation of human ABHD5-PLIN5 interaction inhibitors. shares compounds with ABHD5 PLIN5 PPI. biochemical ABHD5-PLIN5 interaction, luminescence. inhibition, % at 4 µM. actives 67% (n = 2,200). AID 651612; in the data active = inhibition above about 23%;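 also: 0% = DMSO vehicle wells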
HNF4 split-luc – counter-screen for ABHD5-PLIN5 inhibitors: HNF4 split-luciferase. shares compounds with ABHD5 PLIN5 PPI. HNF4 dimerization, luminescence, biochemical. inhibition, % at 4 µM. actives 77% (n = 2,200). AID 651674;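 active = mean inhibition across replicate wells exceeding the computed hit threshold, cut at about 13% in these data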;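 also: light from luciferase halves that rejoin when HNF4 fusion proteins dimerize; 0% = DMSO only wells and the 100% control is not given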
HIF-2a conf – confirmation of HIF-2a inhibitors; shares compounds with HIF-2a inh; 786-0 RCC cells, HIF-2a luciferase reporter luminescence, overnight; actives 56% (n = 1,800); inhibition, % at 18.8 µM;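 active = mean inhibition across four replicates of at least 40 percent at the single tested concentration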
HIF-1a cs – counter-screen for HIF-2a inhibitors: HIF-1a inhibition in MiaPaCa-2 cells. shares compounds with HIF-2a inh. MiaPaCa-2 HIF-1a luciferase reporter, desferoxamine, overnight. inhibition, % at 18.8 µM. actives 72% (n = 1,800). AID 651589;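 active = mean inhibition of the reporter signal across four replicates at the single tested dose of 50% or more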
* marks the source's active call; other numbers are inactive results; . = not tested or not shown. Rows were chosen to be rich in hits. Some 4.6% of all compounds tested hit in one or more screens of this group.

SMILES | ABHD5 PLIN5 PPI | KKLEB tox | Peg3 promoter | Mdm2-MdmX inh | CF NFkB inh | HIF-2a inh | ABHD5-PLIN5 conf | HNF4 split-luc | others
C=C[C@@H]1c2c(F)cccc2N(S(=O)(=O)c2ccc(C)cc2)[C@H](c2ccc(OC(C)=O)cc2)C1(C#N)C#N | -1 | -15 | 41 | 37 | 8 | 19 | . | .
CC(c1nc2ccccc2[nH]1)n1c(=O)c(-c2ccco2)nc2ccccc21 (stereo not drawn) | 52* | . | . | . | . | 1 | 41* | 12
CCOC(=O)C(Cc1c[nH]c2cc([N+](=O)[O-])ccc12)(NC(C)=O)C(=O)OCC | -4 | 12 | 12 | . | -36 | 2 | . | .
COc1cc(OC)c(/C=C2\C(=O)Nc3ccccc32)c(OC)c1 | . | . | . | 47 | . | . | . | .
Cc1ccccc1NC(=O)Nc1nnc([C@@H]2C[C@H](O)[C@@H](CO)O2)s1 | 2 | 5 | -5 | . | -6 | -13 | . | .
Cc1cccc(C(=O)Nc2ccc(C(=O)/C=C/c3cccnc3)cc2)c1 | 68* | -16 | 109* | . | 38 | 76* | 102* | 102* | HIF-2a conf=-104;HIF-1a cs=104*
N#CCC(=O)N/N=C/c1c(-c2ccccc2)n(-c2ccccc2)c2ccccc12 | 6 | -2 | 35 | 19 | 12 | 30 | . | .
Cc1cc(C)c2c(=O)n(CC(=O)N3CCC(Cc4ccccc4)CC3)sc2n1 | . | . | . | 12 | . | . | . | .
Cc1ccc(NC(=O)C(C)N=C2NS(=O)(=O)c3ccccc32)cc1F (stereo not drawn) | 3 | 4 | -276 | -15 | -18 | -244 | . | .
CN1C(=O)c2ccccc2CC12c1ccccc1C(=O)N2C (stereo not drawn) | 5 | -12 | 5 | . | -6 | 6 | . | .
Cc1[nH]nc2c1C(c1ccc(-c3ccc(Cl)cc3)o1)C(C#N)=C(N)O2 (stereo not drawn) | 28* | -12 | 32 | 25 | -39 | -51 | 17 | 44*
CCOc1cccc(/C=C/c2ccc3cccc(O)c3n2)c1OC | -10 | 1 | -18 | 11 | -53 | -331 | . | .
O=C1C=C(N2CCN(C3=CC(=O)CCC3)CC2)CCC1 | 48* | 9 | 8 | -4 | 7 | 11 | 10 | 20*
O=Cc1s/c(=N\S(=O)(=O)c2ccccc2)n(CCCCl)c1Cl | 37* | -69* | 109* | . | 89* | 96* | 69* | 107* | HIF-2a conf=93*;HIF-1a cs=102*
N#CC(C#N)=C1C=CC=CN1/C(=C\c1ccco1)C(=O)c1ccc(-c2ccccc2)cc1 | 66* | -50 | 110* | . | 83* | 83* | 104* | 111* | CF NFkB inh conf=-51;HIF-2a conf=97*;HIF-1a cs=106*
CCOc1ccc(NC(=O)CN(C)C(=O)c2ccc(OCC(=O)N3CCOCC3)c(OC)c2)cc1OCC | 3 | -3 | -7 | . | 9 | 18 | . | .
CCNC(=S)N1CCN(c2ccccn2)CC1 | -4 | -8 | -7 | 6 | -11 | 13 | . | .
CCOc1cc(/C=C2\C(=O)N(Cc3ccco3)C(C)=C2C(=O)OC)ccc1O | 52* | -4 | 1 | 4 | -2 | 13 | 37* | 63*
CC1CCCCC1NC(=O)/C(C#N)=C/c1ccccc1F (stereo not drawn) | 34* | -14 | 96* | 27 | 26 | 88* | 82* | 78* | HIF-2a conf=81*;HIF-1a cs=106*
CCOC(=O)/C(=C/c1ccc(OC(F)F)cc1)C1=Nn2c(nnc2-c2ccc(Cl)cc2)SC1 | 42* | -104* | 106* | . | 92* | 88* | 101* | 91* | HIF-2a conf=43*;HIF-1a cs=105*
O=C(OCC(=O)N1CCCCCC1)c1cc(S(=O)(=O)N2CCOCC2)ccc1F | 0 | 9 | 9 | . | -34 | 12 | . | .
c1coc(-c2nc3ccccc3nc2-c2ccco2)c1 | 34* | -6 | -18 | 14 | -11 | -54 | 93* | 86*
CCOC(=O)C(=Cc1cc(=O)c(OC)co1)C(=O)OCC | 24* | 28 | 106* | . | 85* | 94* | 76* | 90* | HIF-2a conf=99*;HIF-1a cs=106*
C#CCOCCOCCOCCNc1nc(N2CCN(C(=O)Cn3cc(CCCN=C(N)N)nn3)CC2)nc(N2CCN(C(=O)[C@H]([C@@H](C)CC)n3cc(CCCCN)nn3)CC2)n1 | -4 | 2 | -8 | -9 | 18 | 6 | . | .
CCOC(=O)c1cc([N+](=O)[O-])cc([N+](=O)[O-])c1Sc1ncnc2nc[nH]c12 | 38* | -28 | 98* | . | 18 | 83* | 62* | 102* | HIF-2a conf=61*;HIF-1a cs=107*
SMILES | ABHD5 PLIN5 PPI | KKLEB tox | Peg3 promoter | Mdm2-MdmX inh | CF NFkB inh | HIF-2a inh | ABHD5-PLIN5 conf | HNF4 split-luc | others
COc1ccccc1CCN=C(N)NS(=O)(=O)c1ccccc1F | 3 | -10 | 6 | 23 | 16 | 10 | . | .
Cc1cc(C)c2c(=O)n(CC(=O)Nc3cccc(F)c3)sc2n1 | 44* | 4 | 17 | 21 | 4 | 20 | 41* | 109*
CC(=O)Nc1ccc(NC(=O)COC(=O)/C(=C/c2ccccc2)n2nnnc2C)cc1 | 40* | -2 | 0 | 36 | -70 | 23 | 52* | 51*
CCCCn1c(OC(=S)N(CC)CC)cc(C)nc1=S | -3 | -2 | 1 | . | -15 | -4 | . | .
Cc1ccc(S(=O)(=O)N2CCN(C(=O)/C=C/c3ccco3)CC2)cc1 | 1 | 6 | 10 | -22 | 7 | 9 | . | .
NC(=O)COc1ccc(C(=O)/C=C2/C(=O)Nc3ccccc32)cc1 | 54* | -7 | 5 | 34 | 10 | 46* | 55* | 89* | HIF-2a conf=35;HIF-1a cs=25
Cn1cnc([N+](=O)[O-])c1S(=O)(=O)Oc1cccc2ccccc12 | 76* | -79* | 105* | . | 86* | 83* | 76* | 106* | HIF-2a conf=31;HIF-1a cs=66*
C#CCN(C[C@@H]1[C@@H](OC(=O)NCCCCCC)[C@@H](OC(=O)NCCCCCC)Cn2c(=O)ccc(=O)n21)S(=O)(=O)c1ccc(C)cc1 | 34* | -89* | 98* | . | 87* | 95* | 56* | -4 | HIF-2a conf=91*;HIF-1a cs=107*
O=C1C=CC(=O)N1c1ccc2c(c1)C(NC(=O)C(F)(F)F)c1ccccc1-2 (stereo not drawn) | 34* | -9 | 102* | . | 40 | 46* | 56* | 99* | HIF-2a conf=11;HIF-1a cs=17
c1cn2c(-c3ccoc3)cncc2n1 | 23* | 5 | 4 | . | -19 | 1 | 34* | 35*
C/C(=N/NC(=O)c1ccoc1C)c1cccc(NC(=O)C2CC2)c1 | 3 | 7 | -32 | -4 | -14 | -26 | . | .
CCn1cnc2c([N+](=O)[O-])c(NS(=O)(=O)c3ccc(C)cc3)ccc21 | -1 | -1 | 7 | 3 | 5 | 7 | . | .

Assay outcomes: PubChem BioAssay, several laboratories
